Results from PubChem BioAssay AID1159580 (chemical genetic matrix, 2015).
Where “and” joins values, the source holds several entries; their conditions need not be identical. Equal values may be shown once. In all, about 5,500 compounds went through this assay and about 2,000 (36%) were called active. Inconclusive results (about 18%) are left out. The list shows a part of the results. A number with no mark means an inactive call. Cut-off read from the data, not from the text of the source: active = normalized growth mostly below about 0.91 (no sharp cut-off); inconclusive = no clear call, values can overlap the other calls; inactive = mostly above about 0.92.

Assay: chemical genetic growth profiling, strain panel (AID 1159580);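 note: tested at 20 µM; growth read once vehicle control cultures reached saturation at 30 °C; 1 = growth at the plate median or of vehicle wells; lower values mean less growth of the strain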
Conditions: S. cerevisiae deletion strains, growth OD

SMILES: C[C@]12CCC3c4ccc(O)cc4CCC3C1CC[C@@H]2O (some centres undefined)
- normalized growth (locus YAL013W, strain DEP1, active compounds read low): 1.01
- normalized growth (locus YAL021C, strain ccr4, active compounds read low): 0.983
- normalized growth (locus YAL026C, strain drs2, active compounds read low): 0.943
- normalized growth (locus YAL030W, strain snc1, active compounds read low): 1.01
- normalized growth (locus YBL061C, strain skt5, active compounds read low): 0.961
- normalized growth (locus YBR009C, strain hhf1, active compounds read low): 0.91
- normalized growth (locus YBR021W, strain FUR4, active compounds read low): 0.783 (active)
- normalized growth (locus YBR023C, strain chs3, active compounds read low): 0.992
- normalized growth (locus YBR171W, strain sec66, active compounds read low): 1.01
- normalized growth (locus YBR229C, strain ROT2, active compounds read low): 1.01
- normalized growth (locus YBR231C, strain swc5, active compounds read low): 0.946
- normalized growth (locus YBR279W, strain paf1, active compounds read low): 0.993
- normalized growth (locus YCL011C, strain gbp2, active compounds read low): 0.988
- normalized growth (locus YCL016C, strain dcc1, active compounds read low): 0.975
- normalized growth (locus YCL029C, strain bik1, active compounds read low): 0.996
- normalized growth (locus YCL061C, strain MRC1, active compounds read low): 0.988
- normalized growth (locus YCL069W, strain vba3, active compounds read low): 1.01
- normalized growth (locus YCR088W, strain abp1, active compounds read low): 1.03
- normalized growth (locus YDL005C, strain med2, active compounds read low): 1.02
- normalized growth (locus YDL035C, strain GPR1, active compounds read low): 0.912
- normalized growth (locus YDL040C, strain nat1, active compounds read low): 1.02
- normalized growth (locus YDL074C, strain BRE1, active compounds read low): 0.882
- normalized growth (locus YDL101C, strain DUN1, active compounds read low): 1
- normalized growth (locus YDL185W, strain tfp1, active compounds read low): 0.979
- normalized growth (locus YDL192W, strain arf1, active compounds read low): 0.958
- normalized growth (locus YDR001C, strain nth1, active compounds read low): 1.03
- normalized growth (locus YDR069C, strain doa4, active compounds read low): 1
- normalized growth (locus YDR101C, strain arx1, active compounds read low): 0.958
- normalized growth (locus YDR137W, strain rgp1, active compounds read low): 0.83 (active)
- normalized growth (locus YDR150W, strain NUM1, active compounds read low): 1.03
- normalized growth (locus YDR159W, strain sac3, active compounds read low): 0.954
- normalized growth (locus YDR162C, strain NBP2, active compounds read low): 0.987
- normalized growth (locus YDR195W, strain ref2): 1.27 [resistant] (active)
- normalized growth (locus YDR297W, strain sur2, active compounds read low): 0.992
- normalized growth (locus YDR318W, strain mcm21, active compounds read low): 0.996
- normalized growth (locus YDR334W, strain swr1, active compounds read low): 1.02
- normalized growth (locus YDR335W, strain msn5, active compounds read low): 0.985
- normalized growth (locus YDR388W, active compounds read low): 0.997
- normalized growth (locus YDR392W, strain spt3, active compounds read low): 0.639 (active)
- normalized growth (locus YDR502C, strain sam2, active compounds read low): 0.973
- normalized growth (locus YEL003W, strain gim4, active compounds read low): 0.921
- normalized growth (locus YEL037C, strain rad23, active compounds read low): 1.02
- normalized growth (locus YEL061C, strain CIN8 (second series), active compounds read low): 1.01
- normalized growth (locus YEL061C, strain CIN8, active compounds read low): 1.02
- normalized growth (locus YER015W, strain faa2, active compounds read low): 0.981
- normalized growth (locus YER016W, strain bim1, active compounds read low): 0.969
- normalized growth (locus YER110C, active compounds read low): 0.989
- normalized growth (locus YER111C, strain swi4, active compounds read low): 1.03
- normalized growth (locus YER155C, strain BEM2 (second series), active compounds read low): 1.04
- normalized growth (locus YER155C, strain BEM2, active compounds read low): 1.03
- normalized growth (locus YER167W, strain BCK2, active compounds read low): 1
- normalized growth (locus YFR010W, strain ubp6, active compounds read low): 1
- normalized growth (locus YGL078C, strain dbp3, active compounds read low): 0.934
- normalized growth (locus YGL086W, strain mad1, active compounds read low): 0.953
- normalized growth (locus YGL167C, strain pmr1, active compounds read low): 1.01
- normalized growth (locus YGL173C, strain kem1, active compounds read low): 0.968
- normalized growth (locus YGL227W, strain vid30, active compounds read low): 1.03
- normalized growth (locus YGL240W, strain doc1, active compounds read low): 0.96
- normalized growth (locus YGL248W, strain PDE1, active compounds read low): 0.981
- normalized growth (locus YGL253W, strain hxk2, active compounds read low): 0.895 (active)
- normalized growth (locus YGR078C, strain PAC10, active compounds read low): 0.967
- normalized growth (locus YGR135W, strain pre9, active compounds read low): 0.949
- normalized growth (locus YGR252W, strain gcn5, active compounds read low): 0.735 (active)
- normalized growth (locus YHR013C, strain ard1, active compounds read low): 0.996
- normalized growth (locus YHR027C, strain rpn1, active compounds read low): 1.01
- normalized growth (locus YHR030C, strain SLT2, active compounds read low): 1.03 and 0.961
- normalized growth (locus YHR079C, strain IRE1 (second series), active compounds read low): 1.01
- normalized growth (locus YHR079C, strain IRE1, active compounds read low): 0.954
- normalized growth (locus YHR094C, strain hxt1, active compounds read low): 1.01
- normalized growth (locus YHR129C, strain ARP1, active compounds read low): 1
- normalized growth (locus YHR142W, strain chs7, active compounds read low): 0.891
- normalized growth (locus YHR200W, strain rpn10, active compounds read low): 1
- normalized growth (locus YIL066C, strain RNR3, active compounds read low): 0.955
- normalized growth (locus YIL073C, strain SPO22, active compounds read low): 0.936
- normalized growth (locus YIL125W, strain kgd1, active compounds read low): 1
- normalized growth (locus YIR030C, strain dcg1, active compounds read low): 1
- normalized growth (locus YJL092W, strain hpr5, active compounds read low): 1.03
- normalized growth (locus YJL095W, strain BCK1 (second series), active compounds read low): 0.997
- normalized growth (locus YJL095W, strain BCK1, active compounds read low): 0.978 and 0.961
- normalized growth (locus YJL115W, strain asf1, active compounds read low): 1.02
- normalized growth (locus YJL129C, strain trk1, active compounds read low): 0.889
- normalized growth (locus YJL134W, strain LCB3, active compounds read low): 1.02
- normalized growth (locus YJL154C, strain vps35, active compounds read low): 1.02
- normalized growth (locus YJL164C, strain tpk1, active compounds read low): 0.916 (active)
- normalized growth (locus YJL166W, strain qcr8, active compounds read low): 0.971
- normalized growth (locus YJL168C, strain set2, active compounds read low): 0.997
- normalized growth (locus YJL187C, strain SWE1 (second series), active compounds read low): 0.966
- normalized growth (locus YJL187C, strain SWE1, active compounds read low): 1.01
- normalized growth (locus YJR043C, strain POL32, active compounds read low): 0.938
